Experimental findings from PubChem BioAssay are described below.

Records with an inconclusive call do not appear. Active and inactive are the calls of the source. Unless noted, cut-off not given; nearly all actives show AC50 up to about 26 µM.

Assay [1] in a line: viability loss in pontine glioma line – cell-based, SU-DIPG-XVII, MIPE5.0, CellTiter-Glo, qHTS, dose response (AID 1347060).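 Further: cells exposed to compound for 48 hours before viability readout.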 The following applies: CellTiter-Glo ATP luminescence.
Assay [2] in a line: viability loss in pontine glioma line – cell-based, SU-DIPG-XIII, MIPE4.0, CellTiter-Glo, qHTS, dose response (AID 1347061; cut-off not given, nearly all actives have AC50 up to about 37 µM;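 further: cells exposed to compound for 48 hours before readout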). The conditions noted are these: CellTiter-Glo ATP luminescence. For orientation: ATP-based viability assays read luminescence as a measure of living cells.
A short description of assay [3]: viability loss in pontine glioma line – cell-based, JHH-DIPG-1, MIPE4.0, CellTiter-Glo, qHTS, dose response (AID 1347062; cut-off not given, nearly all actives have AC50 up to about 27 µM;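 further: cells exposed to compound for two days before readout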). The following applies: JHH-DIPG-1 viability, CellTiter-Glo ATP luminescence.
Assay [4] is described as follows: viability loss in pontine glioma line – cell-based, SU-DIPG-IV, MIPE4.0, CellTiter-Glo, qHTS, dose response (AID 1347063; cut-off not given, nearly all actives have AC50 up to about 30 µM;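 further: compound exposure lasted 48 hours before the viability readout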). The following applies: CellTiter-Glo ATP luminescence.
A short description of assay [5]: viability loss in pontine glioma line – cell-based, SU-DIPG-XIII, MIPE5.0, CellTiter-Glo, qHTS, dose response (AID 1347064; cut-off not given, nearly all actives have AC50 up to about 23 µM;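 further: cells exposed to compound for 48 hours before the viability read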). The following applies: CellTiter-Glo ATP luminescence.
The nature of assay [6]: viability loss in pontine glioma line – cell-based, SU-DIPG-XXV, MIPE5.0, CellTiter-Glo, qHTS, dose response (AID 1347065).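 Further: cells exposed to compound for 48 hours before ATP readout.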 The following applies: CellTiter-Glo ATP luminescence.
Assay [7] can be described thus: growth inhibition of DIPG cells – cell-based, MIPE4.0 library, CellTiter-Glo luminescence, qHTS (AID 1347066; cut-off not given, nearly all actives have AC50 up to about 30 µM;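 further: cells exposed to compound for 48 hours before readout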). The conditions noted are these: SU-DIPG-VI viability, CellTiter-Glo ATP luminescence.
Assay [8] is described as follows: JHH-DIPG-1 glioma cell viability, MIPE5.0 library, CellTiter-Glo luminescence, qHTS (AID 1347067).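 Further: cells exposed to compound for 48 hours before readout.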 The following applies: JHH-DIPG-1 glioma viability, CellTiter-Glo ATP luminescence.
A short description of assay [9]: growth inhibition of DIPG cells – cell-based, MIPE5.0 library, qHTS (AID 1347068; cut-off not given, nearly all actives have IC50 up to about 30 µM;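 further: cells exposed to compound for 48 hours before viability readout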). The following applies: SU-DIPG-XXV viability. In general terms: Quantitative high-throughput screening tests each substance at several concentrations.
Assay [10] in a line: viability loss with induced miR-34 in A549 – imaging, A549 dox-inducible miR-34, nuclei and caspase counts, primary screen (AID 1347080;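 active means compounds whose cell count with miR-34 switched on is under 0.7 times the count with it off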). The following applies: A549 miR-34 inducible, Hoechst nuclei count, 48 h.
The nature of assay [11]: MELAS cybrid and Rieske KO viability enhancers – cell-based, MELAS cybrids, Rieske KO mouse fibroblasts, CellTiter-Glo, primary screen (AID 1508586;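 active means mean z-score across replicates of 1.96 or higher in either the MELAS or the Rieske mutant cell line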;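 further: z relative to plate mean and SD of compound and empty wells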). The conditions noted are these: low glucose.
Assay [12] is described as follows: compounds altering HSF1 focus formation in cells – imaging, Selleck Cancer Library (AID 1347162; in the data active means plate-normalised HSF1 focus index below about 0.46). The conditions noted are these: human cells, HSF1 nuclear foci imaging, at 10 µM; SSMD: measured here: HSF1 foci SSMD mean; cell count: measured here: cell number; plate-normalised HSF1 focus index: stronger effect = lower value.
[13] abbreviates: stronger effect = lower value, cell number ratio, induced over uninduced.
Setting [14] is: measured here: relative caspase fold change +Dox/-Dox.
Setting [15] is: measured here: total cells with miR-34 induction, stronger effect = lower value.
The mark [16] stands for this setting: measured here: total cells without miR-34 induction.
Setting [17] is: MELAS cybrid survival, CellTiter-Glo 48 h, stronger effect = higher value.
[18] abbreviates: Rieske KO mouse fibroblast survival, CellTiter-Glo 72 h.

For orientation: AC50 means the midpoint of the concentration-response curve, whichever way the signal moves. For orientation: IC50 means the concentration that gives 50% inhibition. As for `CC1(C)CC(=O)c2c(C(F)(F)F)nn(-c3ccc(C(N)=O)c(NC4CCC(O)CC4)c3)c2C1` (configuration not stated), the AC50 is 0.118 µM (active) in [1]; 0.469 µM (active) in [2]; 0.166 µM (active) in assay [3]; 0.132 µM (active) in [4]; 0.148 µM (active) in [5]; 0.105 µM (active) in [6]. The results for the AC50 in assay [7] and in assay [8] were 0.148 µM (active) and 0.118 µM (active), respectively. Moreover, the IC50 in assay [9] was 0.186 µM (active). The values for the fold change in assay [10] (setting [13]) and in assay [10] (setting [14]) were 0.978 (inactive) and 0.783, respectively. Also, the cell count in assay [10] (setting [15]) is 3040; in [10] (setting [16]), 3110. Besides, the z-score was 2.87 (active) in [11] (setting [17]) and -1.99 in assay [11] (setting [18]).

`CC1(C)OC2=C(C(=O)c3ccccc3C2=O)[C@H](NCc2ccccc2)[C@@H]1O`: the AC50 in assay [1] was 6.61 µM (active); in [2], 5.9 µM (active); in assay [3], 2.35 µM (active); in assay [4], 5.9 µM (active); in [5], 2.95 µM (active); in [6], 3.72 µM (active). The AC50 in assay [7] is 2.64 µM (active); in assay [8] it was 3.32 µM (active). In addition, the IC50 in assay [9] was 8.33 µM (active). The compound also yielded an SSMD in assay [12] of 0.824. This compound also yielded a cell count in assay [12] of 7240. Further, in [12], the plate-normalised HSF1 focus index was 1.05 (inactive).

Consider `c1ccc(CNc2nc(NCc3ccccc3)c3ccccc3n2)cc1`, for which the AC50 in assay [1] was 14.8 µM (active); in assay [2] it was 7.43 µM (active); in [3], 23.5 µM (active); in [4] it was 20.9 µM (active); in [5], 16.6 µM (active); in assay [6] it was 9.34 µM (active). Besides, the results for the AC50 in assay [7] and in [8] were 23.5 µM (active) and 10.5 µM (active), respectively. For the same compound, the IC50 in assay [9] was 29.5 µM (active). Further, the fold change was 0.814 (inactive) in assay [10] (setting [13]) and 0.477 in assay [10] (setting [14]). Further, the cell count was found to be 3510 in assay [10] (setting [15]) and 4310 in assay [10] (setting [16]). Also, the values for the z-score in [11] (setting [17]) and in [11] (setting [18]) were -0.415 (inactive) and -0.855, respectively.

As for `O=C(NCc1ccccc1)c1csc(Nc2ccncn2)n1`, the AC50 was 18.6 µM (active) in assay [1]; 20.9 µM (active) in [2]; 4.18 µM (active) in assay [3]; 9.35 µM (active) in assay [4]; 14.8 µM (active) in assay [5]; 16.6 µM (active) in assay [6]. Moreover, the AC50 in [7] and in assay [8] was 16.6 µM (active) each time. Further, the IC50 in [9] was 23.5 µM (active). Further, the fold change was 0.918 (inactive) in [10] (setting [13]) and 0.977 in [10] (setting [14]). The results for the cell count in [10] (setting [15]) and in [10] (setting [16]) were 4990 and 5440, respectively. Further, the z-score in [11] (setting [17]) was -0.235 (inactive); in assay [11] (setting [18]), -0.0999.

For the compound `NC(=NCCCCCCN=C(N)N=C(N)Nc1ccc(Cl)cc1)N=C(N)Nc1ccc(Cl)cc1`, the AC50 was 9.34 µM (active) in assay [1]; 4.18 µM (active) in assay [2]; 14.8 µM (active) in [3]; 18.7 µM (active) in assay [4]; 8.33 µM (active) in [5]; 9.34 µM (active) in assay [6]. The values for the AC50 in assay [7] and in assay [8] were 13.2 µM (active) and 11.8 µM (active), respectively. The IC50 in [9] is 14.8 µM (active). The fold change was 0.848 (inactive) in assay [10] (setting [13]) and 0.439 in assay [10] (setting [14]). The cell count in assay [10] (setting [15]) turned out to be 1370; in assay [10] (setting [16]), 1620. In addition, the values for the z-score in [11] (setting [17]) and in assay [11] (setting [18]) were -0.252 (inactive) and 0.00983, respectively.
